We go through 99 compounds from PubChem BioAssay AID1220 (Sanford-Burnham Center for Chemical Genomics, 2008).

Where “and” joins values, the source holds several entries; their conditions need not be identical. Equal entries are not always repeated. Among all 190,000 compounds or so, about 1,300 (0.68%) were called active. No stated cut-off is given here; in the data, active means inhibition above about 50%; inactive means the rest. What follows is part of a selection rich in actives, with near analogues and random picks from the rest.

The target in the test is Mannose-6-phosphate isomerase (Homo sapiens) (UniProt P34949). Briefly: human PMI inhibitors, high substrate, primary screen, biochemical, fluorescence intensity, high mannose 6-phosphate (AID 1220). Conditions: recombinant PMI enzyme, coupled fluorescence intensity; at 20 µM; stronger effect = higher value.
Sequence of Mannose-6-phosphate isomerase (Homo sapiens) (P34949 whole entry, looked up): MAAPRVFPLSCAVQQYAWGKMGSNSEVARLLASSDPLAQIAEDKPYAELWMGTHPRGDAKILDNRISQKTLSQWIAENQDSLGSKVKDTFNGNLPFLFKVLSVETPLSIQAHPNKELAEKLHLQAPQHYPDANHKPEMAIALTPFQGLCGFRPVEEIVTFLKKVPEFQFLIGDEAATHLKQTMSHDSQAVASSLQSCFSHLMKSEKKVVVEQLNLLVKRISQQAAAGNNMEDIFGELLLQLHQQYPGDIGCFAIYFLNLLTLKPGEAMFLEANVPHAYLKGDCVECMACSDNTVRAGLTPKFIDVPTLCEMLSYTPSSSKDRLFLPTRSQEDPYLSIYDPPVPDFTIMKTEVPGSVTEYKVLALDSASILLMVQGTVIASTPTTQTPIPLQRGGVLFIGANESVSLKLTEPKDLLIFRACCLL
For `O=C(CSc1nc2ccccc2n1CC(=O)N1CCCC1)NCc1ccc2c(c1)OCO2`, the inhibition was -0.8% (inactive). Take `COC(C(=O)Nc1ccc(F)cc1F)c1ccccc1` (centres undefined): the inhibition is 0.3% (inactive). Regarding `CCOC(=O)c1cnc(SC2CCc3ccccc3C2=O)nc1N` (centres undefined), the inhibition is 53% (active). Under `Cc1ccc(NCc2ccccc2)cc1` stands 9.2% (inactive). On to `CCCc1cc(=O)oc2c(C)c3occ(C)c3cc12`, for which the inhibition was 2.8% (inactive). Take `Cc1ccc(NC2=CC(=O)C(=O)c3ccccc32)cc1`: the inhibition was 56.2% (active). For `CCOC(=O)COc1ccccc1/C=C\[N+](=O)[O-]`, the inhibition was 0.8% (inactive). As to `Cc1ccc(C)c(NC(=S)/C(=C(\[O-])c2ccc(Cl)s2)[n+]2ccccc2)c1`, the inhibition is 26.5% (inactive). As to `CC[n+]1ccc(/C=C/c2ccc(N(C)C)cc2)c2ccccc21`, the inhibition was -4.8% (inactive). Turning to `Cc1ccc2cccc(OC(=O)/C=C\c3ccccc3)c2n1`, the inhibition was 60.1% (active). For the compound `CCC(CC)c1nnc(NC(=O)c2c(C)nn(Cc3ccccc3Cl)c2C)s1`, the inhibition was 3% (inactive). In the case of `Nc1ccc(C2=Nc3cccc4cccc(c34)N2)cc1`, the inhibition was 23.6% (inactive). Turning to `CCc1ccc(OCC(=O)N(C)CCC#N)c(Br)c1`, the inhibition is 3.1% (inactive). The value for `C/C(=N\NC(=O)c1nn(C)c(C)c1Br)c1ccc(NC(=O)c2ccccc2F)cc1` was 10.7% (inactive); that for `O=C(/C=C/c1ccc(Cl)cc1Cl)N1CCc2ccccc21` was -2.2% (inactive); that for `CCOC(=O)C1=C(CSc2nc(CC)c(C)cc2C#N)OC(N)=C(C#N)C1c1ccccc1` (centres undefined) was 11.9% (inactive).

On to `Cc1ccc(C)c(N2CCN(C(=S)Nc3ccc4nc(N5CCOCC5)cc(C)c4c3)CC2)c1`, for which the inhibition was 58.5% (active).

Take `COc1nsnc1N1CCOCC1`: the inhibition is -11.2% (inactive). Under `COc1ccc(S(=O)(=O)N2CCOC2CNC(=O)C(=O)NCCc2ccc(OC)c(OC)c2)cc1` (centres undefined) stands -0.2% (inactive); under `CCN1CCN(CC(=O)NC2CCCC2)C(=O)C1=O`, 5.9% (inactive); under `Cc1ccc(-n2c(C)cc(C(=O)COc3cccnc3[N+](=O)[O-])c2C)cc1`, 54.5% (active). The value for `Cc1ccc2nc3c(cc2c1)c(NC(=O)c1cccnc1)nn3C` was 13.2% (inactive); that for `COCCOCCn1c(CCCO)nc2ccccc21` was -2.6% (inactive).

Regarding `O=C(NCc1ccco1)c1ccc(CN2CCOCC2)cc1`, the inhibition is -9.5% (inactive). As to `CCN1CCN(c2cc(C)c3cc(NC(=S)N4CCOCC4)ccc3n2)CC1`, the inhibition was 13.3% (inactive).

Consider `CCCC(=Nc1ccc(N)cc1)C1=C(O)C(C(=O)OC)C(C)(C)CC1=O` (centres undefined), for which the inhibition was 28.8% (inactive). As to `COc1ccc(CNn2c(-c3cccs3)nc3ccccc3c2=O)cc1OC`, the inhibition is 8% (inactive). For `Clc1ccccc1OCc1nnc(-c2ccccc2Br)o1`, the inhibition is 5.6% (inactive). With `Nc1ccc(CCS(N)(=O)=O)cc1`, the inhibition is -2.1% (inactive). Under `Cc1ccc(NC2=C(Cl)C(=O)c3ccccc3C2=O)cc1` stands 41.8% (inactive); under `C#CCNC(=O)C1=C[C@H](c2csc3ccccc23)C[C@H](OCCCCO)O1`, 30.3% (inactive). As to `Cn1c(NC(=O)C2CCCO2)cc(=O)n(C)c1=O` (centres undefined), the inhibition is 42.3% (inactive). Consider `O=S(=O)(/N=C(/c1ccccc1)N1CCCCC1)c1ccccc1`, for which the inhibition was 7.7% (inactive). For `Cc1nnc(SCC(=O)NC2CCS(=O)(=O)C2)n1-c1ccccc1` (centres undefined), the inhibition is -3.2% (inactive). As for `CCN(CC)S(=O)(=O)c1cc(-c2nnc(-c3ccc(Br)cc3)o2)ccc1Cl`, the inhibition was 3.4% (inactive). For the compound `CC1CCN(C(=O)Nc2ccc3nsnc3c2)CC1`, the inhibition is 62% (active). As for `Cn1c(CNc2ccccc2O)nc2ccccc21`, the inhibition was 61.3% (active).

As to `COc1cc(/C=N/Nc2nc(N3CCCC3)nc(N3CCCC3)n2)ccc1O`, the inhibition is 5.1% (inactive). For `COc1cc(OC)c(C2C(C#N)=C(N)Oc3cc(C)n(CCCN4CCOCC4)c(=O)c32)cc1OC` (centres undefined), the inhibition is 61.6% (active).

In the case of `Cc1ccccc1Cc1ccc(Cl)nn1`, the inhibition was -8.8% (inactive). As for `Fc1ccc(/C=N/N2CCOCC2)c(F)c1`, the inhibition was 8.8% (inactive). For the compound `Nc1nc(-c2ccc(-c3ccccc3)cc2)cs1`, the inhibition was -2.8% (inactive). For the compound `CC1(c2ccccc2)CC2CC(c3ccccc3)N1O2` (centres undefined), the inhibition was -7.9% (inactive).

`O=[N+]([O-])c1ccccc1-c1ccc(C(=S)N2CCCC2)o1`: the inhibition is 18.9% (inactive). In the case of `CCOC(=O)C1=C(C)NC(C)=C(C(=O)OC)C1c1cccc([N+](=O)[O-])c1` (centres undefined), the inhibition is 9.7% (inactive) and -2% (inactive).

Consider `CCCN(C(=O)CSc1nc2c(cnn2-c2ccccc2)c(=O)[nH]1)C1CCS(=O)(=O)C1` (centres undefined), for which the inhibition is -13.4% (inactive). In the case of `CCN(CC)S(=O)(=O)c1ccc(Cl)c(NC(=O)c2ccc(C#N)cc2)c1`, the inhibition is -3.1% (inactive). For the compound `CC(C)Nc1nc(NC(C)C)nc(C(=O)OCCO)n1`, the inhibition was -5.1% (inactive).

`CC1CCCC(NC(=O)COC(=O)CSc2ccc3ccccc3c2)C1C` (centres undefined): the inhibition was 7.7% (inactive). As for `COc1ccc(NC(C)C(=O)Nc2cc(C(F)(F)F)ccc2N2CCOCC2)c(OC)c1` (centres undefined), the inhibition was 24% (inactive). As for `Cc1ccc2c(c1)nnn2C1CCN(S(=O)(=O)c2ccc(C(=O)N3C(C)CCCC3C)cc2)CC1` (centres undefined), the inhibition is 53% (active). For `O=C(NCc1cccnc1)c1ccc(COc2cccc3ccccc23)o1`, the inhibition is 53.2% (active).

For `NC(=O)c1cc2ccccc2o/c1=N/NC(=O)c1cccs1`, the inhibition is 2.2% (inactive). Regarding `COC(=O)c1ccc(NC(=S)Nc2ccc(O)cc2)cc1`, the inhibition was -3.3% (inactive). For `O=C(Nc1nc2ccccc2n1CCN1CCCCC1)c1ccc(Cl)cc1`, the inhibition is -11.3% (inactive). Regarding `S=C(Nc1cccc2ccccc12)N1CCN(c2ncccn2)CC1`, the inhibition was 33.6% (inactive). Take `O=C(O)CCCC(=O)Nc1ccccc1C(=O)N1CCOCC1`: the inhibition was -1.4% (inactive).

Regarding `CC(=O)Nc1cc(OC(C)=O)c2nonc2c1OC(C)=O`, the inhibition is 78.3% (active). Turning to `Cc1ccc(C(=O)Nc2ccc(C(=O)N3CCCCC3C)cc2)cc1` (centres undefined), the inhibition was 1% (inactive). Regarding `Cc1nc2c(n1C1CCCCC1)C(=O)c1ccccc1C2=O`, the inhibition was 35.4% (inactive). On to `Cc1ccc(S(=O)(=O)NCc2nc3ccccc3[nH]2)cc1`, for which the inhibition is 5% (inactive).

Take `Cc1ccnc(Nc2nc(-c3c(C)nc4sccn34)cs2)c1`: the inhibition is 19.1% (inactive). Consider `CCOC(=O)c1c2ccc(OCC(=O)N/N=C/c3ccc(Cl)cc3)cc2n2ccccc12`, for which the inhibition was 48.6% (inactive). As for `O=c1c2c3c(sc2nc2n1CCCCC2)C(O)CCC3` (centres undefined), the inhibition is 8.9% (inactive). Under `COc1ccc2nc(NC(=O)c3ccc(-c4cccc([N+](=O)[O-])c4)o3)sc2c1` stands -5.7% (inactive). For the compound `COc1ccccc1NC(=O)CN1CCC(n2c(C)nc3cc(F)ccc32)CC1`, the inhibition is -4.8% (inactive). As to `O=C(NCC(=O)N(c1cccnc1)C(C(=O)NC1CCCC1)c1ccccc1)c1ccco1` (centres undefined), the inhibition was -14.2% (inactive).

For the compound `COCCn1c(Cc2ccccc2)nnc1SCC(=O)NC(C)(C)C`, the inhibition was -1.6% (inactive). With `Cc1ccc(C(=O)NCc2ccco2)cc1S(=O)(=O)Nc1cccc(C)c1C`, the inhibition is 0.8% (inactive). Take `O=C(CCC1COc2ccccc2O1)NCc1ccccc1` (centres undefined): the inhibition was 0.9% (inactive).

For `COc1cc(CNc2ccc(N3CCN(C(C)=O)CC3)cc2)ccc1OCc1ccc(F)cc1`, the inhibition was 27% (inactive). On to `COc1cccc(C2CC(=O)N3CN(c4cccc(Cl)c4C)CSC3=C2C#N)c1OC` (centres undefined), for which the inhibition was 0.2% (inactive). Consider `O=C1CN(CC(=O)N2CCOCC2)c2ccccc2O1`, for which the inhibition was 51.9% (active).

On to `CCCCCC(=O)Nc1cc2[nH]c(=O)cc(COC)c2cc1C`, for which the inhibition was -2.7% (inactive). For the compound `CC1CC(N(C(=O)c2ccco2)c2ccccc2)c2ccccc2N1` (centres undefined), the inhibition was 17.9% (inactive). Take `CC(=O)Nc1ccc(OCC(O)CN2CCN(c3cc(Cl)ccc3C)CC2)cc1` (centres undefined): the inhibition was -2% (inactive). Regarding `Cn1ccnc1Sc1cc(NCCCO)c([N+](=O)[O-])c2nonc12`, the inhibition was 24.2% (inactive).

For the compound `COc1ccc2nc(N3CCC(C)CC3)c(C#N)cc2c1`, the inhibition was -5.3% (inactive).

On to `C=CCNc1nc(N2CCCCC2)c(C#N)c2c1CN(Cc1ccccc1)CC2`, for which the inhibition was 55.6% (active).

In the case of `CCOC(=O)c1c(C)oc2c1c(C(c1cccnc1)N1CCCCC1)c(O)c1ccccc12` (centres undefined), the inhibition is 26.9% (inactive). Regarding `O=C(CN1N=C(c2ccc(Cl)cc2)CCC1=O)NCc1cccs1`, the inhibition is 59.2% (active). `COc1cccc(CNc2ccc(S(N)(=O)=O)cc2)c1OC`: the inhibition was -2.8% (inactive). With `Cc1ccc(C2C(C#N)=C(N)N(N(C)C)C3=C2C(=O)CCC3)cc1` (centres undefined), the inhibition is 57.8% (active). For `CCn1c(=O)c(C(=O)CN2CCN(S(=O)(=O)c3ccccc3)CC2)c(N)n(Cc2ccccc2)c1=O`, the inhibition is 0.5% (inactive).

On to `Cc1ccc(C)c(OCC(=O)N/N=C/c2ccsc2)c1`, for which the inhibition was 3% (inactive). On to `COC(=O)c1ccc(CC(=O)c2c(C)cc(O)cc2O)o1`, for which the inhibition is 50.8% (active). For `CN1CN(C)c2cccc3cccc1c23`, the inhibition is 48.7% (inactive). `C=C1C(=O)[C@@]23[C@H](O)C[C@@H]4C(C)(C)CC[C@H](O)[C@@]4(C)[C@@H]2CC[C@@H]1[C@H]3O`: the inhibition is 3.9% (inactive). The value for `O=C1NC2=C(CCc3ccccc32)C(c2ccccc2)N1` (centres undefined) was 2.3% (inactive). With `CCN(C(=O)COc1cccnc1[N+](=O)[O-])C1CCS(=O)(=O)C1` (centres undefined), the inhibition is 43.2% (inactive). Turning to `CCN(CC)CCCNC(=O)c1ccc2c(SCC(=O)O)c3c(nc2c1)CCC3`, the inhibition is -9.3% (inactive). On to `CCOC(=O)C1=C(C)Nc2ncnn2C1c1ccccc1F` (centres undefined), for which the inhibition is -19.1% (inactive). The value for `Cc1nnc(NC(=O)CSc2nccn2C)s1` was -2.9% (inactive); that for `O=C(O)c1ccc(N2Cc3ccccc3C2)cc1O` was -70.5% (inactive); that for `COc1cc(/C=N/S(=O)(=O)CCc2ccccc2)ccc1O` was 14.1% (inactive). Turning to `CC(=O)N1CCc2cc(S(=O)(=O)NC(CC(C)C)C(=O)N3CCn4c3nc3ccccc34)ccc21` (centres undefined), the inhibition was 6.2% (inactive).

Take `O=[N+]([O-])c1cccnc1N1CCCCC1`: the inhibition is 10.7% (inactive).

Take `Cc1ccc(-n2c(C)c3c(C)nnc(C)c3c2C)cc1N`: the inhibition is 44.2% (inactive).

Turning to `Nc1ccc(O)cc1C(=O)OCC(=O)c1ccc(C2CCCCC2)cc1`, the inhibition was 60.3% (active).

As a reminder, the inhibition is the relative decrease from the control value, in per cent.
